# Source: PubChem BioAssay (NCI)
# Compounds without any hit were thinned out: in the full panel of roughly 79,000, 15% have a hit. Unmarked numbers belong to inactive results. Activity calls are given as the source filed them. No stated cut-off is given here; in the data, active means growth inhibition above about 70%; inactive means the rest.
# Columns and labels:
# [1] = NCI Yeast Anticancer Drug Screen. Data for the rad52 strain (AID 147);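 further: 0% = growth of vehicle-treated control cultures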; conditions: S. cerevisiae rad52 mutant growth inhibition, stronger effect = higher value
# How it was run: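 Measured: yeast growth inhibition. System: strain with a defined DNA damage repair alteration. Reference: vehicle-treated control cultures.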
# [2] = NCI Yeast Anticancer Drug Screen. Data for the wt1 strain (AID 149);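 further: 0% = growth of vehicle-treated wt1 cultures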; conditions: S. cerevisiae wt1 strain (SPY 50644) growth inhibition, stronger effect = higher value
# How it was run: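 Growth inhibition read against vehicle controls after compound exposure of the wt1 yeast strain.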
# [3] = NCI Yeast Anticancer Drug Screen. Data for the rad50EPP+ strain (AID 151);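 further: 0% = growth of vehicle-treated control cultures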; conditions: S. cerevisiae rad50 mutant strain, stronger effect = higher value
# How it was run: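 One strain with a rad50 alteration (rad50EPP+) was compound-treated, its growth then compared to that of vehicle controls.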
# [4] = NCI Yeast Anticancer Drug Screen. Data for the mgt1 strain (AID 153); conditions: S. cerevisiae mgt1 mutant growth inhibition, stronger effect = higher value
# How it was run: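 After exposure of the mgt1 yeast mutant to compound, growth was measured and reported as inhibition compared with vehicle controls.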
# [5] = NCI Yeast Anticancer Drug Screen. Data for the rad50 strain (AID 155);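 further: 0% = growth of vehicle-only cultures of the same strain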; conditions: S. cerevisiae rad50 strain growth inhibition, stronger effect = higher value
# How it was run: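 Readout: growth inhibition relative to vehicle-treated cultures. Compound exposure was carried out in a genetically defined yeast strain deficient in DNA damage repair.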
# [6] = NCI Yeast Anticancer Drug Screen. Data for the mec2-1 strain (AID 157); conditions: S. cerevisiae mec2-1 strain, stronger effect = higher value
# How it was run: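 Test agents were screened against the mec2-1 yeast strain, with defined DNA repair or cell cycle alteration. Growth was scored as inhibition against vehicle-only controls.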
# [7] = NCI Yeast Anticancer Drug Screen. Data for the rad14 strain (AID 159);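 further: 0% = growth of vehicle-treated control cultures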; conditions: S. cerevisiae rad14 strain growth inhibition, stronger effect = higher value
# How it was run: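 Growth inhibition vs vehicle controls; genetically altered yeast strain (DNA damage repair defect) treated with test compounds.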
# [8] = NCI Yeast Anticancer Drug Screen. Data for the sgs1 mgt1 strain (AID 161);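 further: 0% = growth of cultures given vehicle only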; conditions: S. cerevisiae sgs1 mgt1 strain, stronger effect = higher value
# How it was run: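 Read-out: growth inhibition vs vehicle controls. Cells: mutant yeast strain deficient in DNA damage repair.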
# [9] = NCI Yeast Anticancer Drug Screen. Data for the CLN2oe strain (AID 163);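 further: 0% = growth of vehicle-only control cultures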; conditions: S. cerevisiae CLN2oe strain, stronger effect = higher value
# How it was run: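 Here, growth inhibition in a cell-cycle-altered yeast strain after compound exposure was quantified against vehicle control growth.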
# [10] = NCI Yeast Anticancer Drug Screen. Data for the cln2 rad14 strain (AID 165);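 further: 0% = growth equal to vehicle treated cultures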; conditions: S. cerevisiae cln2 rad14 strain, stronger effect = higher value
# How it was run: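 Growth of compound-exposed yeast (cln2 rad14 genotype) measured and expressed as inhibition relative to vehicle.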
# [11] = NCI Yeast Anticancer Drug Screen. Data for the bub3 strain (AID 167); conditions: S. cerevisiae bub3 mutant strain, stronger effect = higher value
# How it was run: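 Readout: yeast growth inhibition, expressed relative to vehicle-only wells. The test organism is a mutant strain from a panel with lesions in DNA repair or checkpoint genes.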
# [12] = NCI Yeast Anticancer Drug Screen. Data for the wt2 strain (AID 169);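 further: 0% = growth of vehicle-treated yeast cultures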; conditions: S. cerevisiae wt2 strain growth inhibition, stronger effect = higher value
# How it was run: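 Genetically defined yeast strains from a DNA-repair/cell-cycle panel were used. Compound-exposed yeast growth was measured, and the inhibition was calculated relative to vehicle treatment.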
# [13] = NCI Yeast Anticancer Drug Screen. Data for the mlh1 strain (AID 171);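 further: 0% = growth of vehicle-treated control cultures of the same strain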; conditions: S. cerevisiae mlh1 strain growth inhibition, stronger effect = higher value
# How it was run: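 Here the genetically defined yeast mutant is grown with each compound, and the extent to which its growth falls below that of vehicle-exposed cells is reported.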
# [14] = NCI Yeast Anticancer Drug Screen. Data for the sgs1 strain (AID 173);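 further: 0% = growth of vehicle-only control cultures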; conditions: S. cerevisiae sgs1 mutant, stronger effect = higher value
# How it was run: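 Relative growth inhibition, referenced to vehicle, was determined in a yeast strain with a defined alteration affecting DNA damage repair or cell cycle control after compound exposure.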
# [15] = NCI Yeast Anticancer Drug Screen. Data for the mlh1 rad18 strain (AID 175); conditions: S. cerevisiae mlh1 rad18 strain growth inhibition, stronger effect = higher value
# How it was run: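 In this whole-cell yeast screen, a strain with altered DNA damage repair is challenged with compound, and its growth is measured against matched vehicle-treated controls.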
# [16] = NCI Yeast Anticancer Drug Screen. Data for the rad18 strain (AID 177); conditions: S. cerevisiae rad18 mutant growth inhibition, stronger effect = higher value
# How it was run: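 Screen uses a yeast strain with a defined lesion in DNA damage repair; compound effect is read as loss of growth compared to untreated vehicle cultures.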
# [17] = at 5.0 µM (retest, dose inferred, filed as 0.5)
# [18] = at 50.0 µM (retest, dose inferred, filed as 5.0)
compound,measurement,setting,value
COc1cccc2c1C(=O)c1c(O)c3c(c(O)c1C2=O)C[C@@](O)(C(C)=O)C[C@@H]3OC1CC(OC(C)=O)C(OC(C)=O)C(C)O1 (stereo partly drawn),growth inhibition,[1]; at 1.2 µM,-12%
same,growth inhibition,[1]; at 3.7 µM,-7%
same,growth inhibition,[1]; at 11.0 µM,37%
same,growth inhibition,[1]; at 33.0 µM,48%
same,growth inhibition,[1]; at 100.0 µM,40%
same,growth inhibition,[2]; at 1.2 µM,-26%
same,growth inhibition,[2]; at 3.7 µM,-43%
same,growth inhibition,[2]; at 11.0 µM,-46%
same,growth inhibition,[2]; at 33.0 µM,-24%
same,growth inhibition,[2]; at 100.0 µM,-28%
same,growth inhibition,[3]; at 1.2 µM,-11%
same,growth inhibition,[3]; at 3.7 µM,-16%
same,growth inhibition,[3]; at 11.0 µM,-7%
same,growth inhibition,[3]; at 33.0 µM,7%
same,growth inhibition,[3]; at 100.0 µM,36%
same,growth inhibition,[4]; at 1.2 µM,-41%
same,growth inhibition,[4]; at 3.7 µM,-51%
same,growth inhibition,[4]; at 11.0 µM,-33%
same,growth inhibition,[4]; at 33.0 µM,-22%
same,growth inhibition,[4]; at 100.0 µM,-11%
same,growth inhibition,[5]; at 1.2 µM,-40%
same,growth inhibition,[5]; at 3.7 µM,-11%
same,growth inhibition,[5]; [17],22%
same,growth inhibition,[5]; at 11.0 µM,39%
same,growth inhibition,[5]; at 33.0 µM,51%
same,growth inhibition,[5]; [18],76% (active)
same,growth inhibition,[5]; at 50.0 µM,56.2%
same,growth inhibition,[5]; at 100.0 µM,47%
same,growth inhibition,[6]; at 1.2 µM,-64%
same,growth inhibition,[6]; at 3.7 µM,-46%
same,growth inhibition,[6]; [17],13%
same,growth inhibition,[6]; at 11.0 µM,-34%
same,growth inhibition,[6]; at 33.0 µM,-25%
same,growth inhibition,[6]; [18],41%
same,growth inhibition,[6]; at 50.0 µM,60%
same,growth inhibition,[6]; at 100.0 µM,1%
same,growth inhibition,[7]; at 1.2 µM,-35%
same,growth inhibition,[7]; at 3.7 µM,-3%
same,growth inhibition,[7]; at 11.0 µM,-6%
same,growth inhibition,[7]; at 33.0 µM,10%
same,growth inhibition,[7]; at 100.0 µM,29%
same,growth inhibition,[8]; [17],98% (active)
same,growth inhibition,[8]; [18],96% (active)
same,growth inhibition,[8]; at 50.0 µM,77% (active)
same,growth inhibition,[9]; at 1.2 µM,3%
same,growth inhibition,[9]; at 3.7 µM,-2%
same,growth inhibition,[9]; at 11.0 µM,12%
same,growth inhibition,[9]; at 33.0 µM,11%
same,growth inhibition,[9]; at 100.0 µM,19%
same,growth inhibition,[10]; [17],96% (active)
same,growth inhibition,[10]; [18],97% (active)
same,growth inhibition,[10]; at 50.0 µM,17.3%
same,growth inhibition,[11]; at 1.2 µM,-54%
same,growth inhibition,[11]; at 3.7 µM,-38%
same,growth inhibition,[11]; [17],98% (active)
same,growth inhibition,[11]; at 11.0 µM,-50%
same,growth inhibition,[11]; at 33.0 µM,-35%
same,growth inhibition,[11]; [18],97% (active)
same,growth inhibition,[11]; at 50.0 µM,75.7% (active)
same,growth inhibition,[11]; at 100.0 µM,-4%
same,growth inhibition,[12]; at 1.2 µM,-23%
same,growth inhibition,[12]; at 3.7 µM,-18%
same,growth inhibition,[12]; at 11.0 µM,-2%
same,growth inhibition,[12]; at 33.0 µM,0%
same,growth inhibition,[12]; at 100.0 µM,12%
same,growth inhibition,[13]; at 1.2 µM,-41%
same,growth inhibition,[13]; at 3.7 µM,-37%
same,growth inhibition,[13]; at 11.0 µM,-30%
same,growth inhibition,[13]; at 33.0 µM,-8%
same,growth inhibition,[13]; at 100.0 µM,18%
same,growth inhibition,[14]; at 1.2 µM,-17%
same,growth inhibition,[14]; at 3.7 µM,-23%
same,growth inhibition,[14]; at 11.0 µM,-14%
same,growth inhibition,[14]; at 33.0 µM,-3%
same,growth inhibition,[14]; at 100.0 µM,-9%
same,growth inhibition,[15]; [17],23%
same,growth inhibition,[15]; [18],62%
same,growth inhibition,[15]; at 50.0 µM,82.7% (active)
same,growth inhibition,[16]; at 1.2 µM,-28%
same,growth inhibition,[16]; at 3.7 µM,-29%
same,growth inhibition,[16]; at 11.0 µM,-16%
same,growth inhibition,[16]; at 33.0 µM,-5%
same,growth inhibition,[16]; at 100.0 µM,-1%
CC(=O)Nc1ccc2c(c1)-c1ccccc1C2=O,growth inhibition,[1]; at 1.2 µM,-1%
same,growth inhibition,[1]; at 3.7 µM,1%
same,growth inhibition,[1]; at 11.0 µM,10%
same,growth inhibition,[1]; at 33.0 µM,70% (active)
same,growth inhibition,[1]; at 100.0 µM,95% (active)
same,growth inhibition,[2]; at 1.2 µM,-2%
same,growth inhibition,[2]; at 3.7 µM,-1%
same,growth inhibition,[2]; at 11.0 µM,-48%
same,growth inhibition,[2]; at 33.0 µM,6%
same,growth inhibition,[2]; at 100.0 µM,45%
same,growth inhibition,[3]; at 1.2 µM,-2%
same,growth inhibition,[3]; at 3.7 µM,-4%
same,growth inhibition,[3]; at 11.0 µM,2%
same,growth inhibition,[3]; at 33.0 µM,25%
same,growth inhibition,[3]; at 100.0 µM,78% (active)
same,growth inhibition,[4]; at 1.2 µM,-5%
same,growth inhibition,[4]; at 3.7 µM,-4%
same,growth inhibition,[4]; at 11.0 µM,-5%
same,growth inhibition,[4]; at 33.0 µM,1%
same,growth inhibition,[4]; at 100.0 µM,76% (active)
same,growth inhibition,[5]; at 1.2 µM,-2%
same,growth inhibition,[5]; at 3.7 µM,19%
same,growth inhibition,[5]; [17],2%
same,growth inhibition,[5]; at 11.0 µM,20%
same,growth inhibition,[5]; at 33.0 µM,68%
same,growth inhibition,[5]; [18],54%
same,growth inhibition,[5]; at 50.0 µM,67.8%
same,growth inhibition,[5]; at 100.0 µM,95% (active)
same,growth inhibition,[6]; at 1.2 µM,-1%
same,growth inhibition,[6]; at 3.7 µM,2%
same,growth inhibition,[6]; [17],7%
same,growth inhibition,[6]; at 11.0 µM,4%
same,growth inhibition,[6]; at 33.0 µM,15%
same,growth inhibition,[6]; [18],15%
same,growth inhibition,[6]; at 50.0 µM,6.9%
same,growth inhibition,[6]; at 100.0 µM,70% (active)
same,growth inhibition,[7]; at 1.2 µM,-4%
same,growth inhibition,[7]; at 3.7 µM,-6%
same,growth inhibition,[7]; at 11.0 µM,-3%
same,growth inhibition,[7]; at 33.0 µM,10%
same,growth inhibition,[7]; at 100.0 µM,82% (active)
same,growth inhibition,[8]; [17],-3%
same,growth inhibition,[8]; [18],6%
same,growth inhibition,[8]; at 50.0 µM,2.4%
same,growth inhibition,[10]; [17],-3%
same,growth inhibition,[10]; [18],11%
same,growth inhibition,[10]; at 50.0 µM,-39.4%
same,growth inhibition,[11]; at 1.2 µM,0%
same,growth inhibition,[11]; at 3.7 µM,-3%
same,growth inhibition,[11]; [17],-3%
same,growth inhibition,[11]; at 11.0 µM,-1%
same,growth inhibition,[11]; at 33.0 µM,7%
same,growth inhibition,[11]; [18],-4%
same,growth inhibition,[11]; at 50.0 µM,-20.4%
same,growth inhibition,[11]; at 100.0 µM,66%
same,growth inhibition,[12]; at 1.2 µM,-4%
same,growth inhibition,[12]; at 3.7 µM,4%
same,growth inhibition,[12]; at 11.0 µM,-6%
same,growth inhibition,[12]; at 33.0 µM,1%
same,growth inhibition,[12]; at 100.0 µM,62%
